Several values for one entry are separate records, joined by “and”; a condition that tells them apart may be missing. Equal entries are not always repeated. Records with an inconclusive call do not appear. Activity calls are given as the source filed them. Unless noted, calls follow the shape of the dose curve; as a rule, active = well fitted curve in the direction sought with a large enough effect; inconclusive = small, poorly fitted or top-dose-only effect, or another doubt; inactive = no such curve, though single readings can be large; an effect the other way counts as inactive or inconclusive.
Key:
[1] = system: WaGa; assay: qHTS assay to identify novel small-molecules to repurpose for Merkel cell carcinoma treatment (AID 1296009); settings: MCC and control cell lines, CellTiter-Glo viability, 72 h; series mostly up to 46 µM; also: % is scaled to controls: 0 for no effect and ±100 for the full control effect; nearly all actives have a fitted effect of over 60% in size
Procedure, shortened: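 CellTiter-Glo luminescence after 72 hr compound exposure at 37 degree celsius gave cell viability. Libraries NPC and MIPE were run as 8- and 11-point dose responses; RLUs normalized to DMSO (negative) and no-cell (cytotoxicity) controls.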

[2] = system: C33A; assay: Primary qHTS to identify gynecologic anti-cancer compounds using libraries of approved drugs and bioactive compounds (AID 1345084); settings: Gynecologic cancer cell panel viability, ATPlite luminescence, 48 h; series mostly up to 57.5 µM; also: % is scaled to controls: 0 for no effect and ±100 for the full control effect; nearly all actives have a fitted effect of over 55% in size
Procedure, shortened: (§1)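 Cytotoxicity screen measuring ATP content by luciferase luminescence. Each compound is applied at five concentrations for 48 h at 37 C with 5% CO2.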

[3] = system: CAOV3; assay: as above; settings: Gynecologic cancer cell panel viability, ATPlite luminescence, 48 h; series mostly up to 57.5 µM
Procedure, shortened: as §1

[4] = system: CASKI; assay: as above; settings: Gynecologic cancer cell panel viability, ATPlite luminescence, 48 h; series mostly up to 57.5 µM
Procedure, shortened: as §1

[5] = system: Es-2; assay: as above; settings: Gynecologic cancer cell panel viability, ATPlite luminescence, 48 h; series mostly up to 57.5 µM
Procedure, shortened: as §1

[6] = system: HeLa; assay: as above; settings: Gynecologic cancer cell panel viability, ATPlite luminescence, 48 h; series mostly up to 57.5 µM
Procedure, shortened: as §1

[7] = system: Hek293T; assay: as above; settings: Gynecologic cancer cell panel viability, ATPlite luminescence, 48 h, control line for the selectivity index; series mostly up to 57.5 µM
Procedure, shortened: as §1

[8] = system: JEG-3; assay: as above; settings: Gynecologic cancer cell panel viability, ATPlite luminescence, 48 h; series mostly up to 57.5 µM
Procedure, shortened: as §1

[9] = system: OV90; assay: as above; settings: Gynecologic cancer cell panel viability, ATPlite luminescence, 48 h; series mostly up to 57.5 µM
Procedure, shortened: as §1

[10] = system: PA-1; assay: as above; settings: Gynecologic cancer cell panel viability, ATPlite luminescence, 48 h; series mostly up to 57.5 µM
Procedure, shortened: as §1

[11] = system: SKOV3; assay: as above; settings: Gynecologic cancer cell panel viability, ATPlite luminescence, 48 h; series mostly up to 57.5 µM
Procedure, shortened: as §1

[12] = system: Tov-21-G; assay: as above; settings: Gynecologic cancer cell panel viability, ATPlite luminescence, 48 h; series mostly up to 57.5 µM
Procedure, shortened: as §1

[13] = system: Tov112D; assay: as above; settings: Gynecologic cancer cell panel viability, ATPlite luminescence, 48 h; series mostly up to 57.5 µM
Procedure, shortened: as §1

[14] = Drug repurposing screens with cells derived from glioblastoma tumor samples (AID 1345199); settings: GBM patient neurospheres viability, ATP luminescence, 48 h; also: % is scaled to controls: 0 for no effect and ±100 for the full control effect; nearly all actives have a fitted effect of over 40% in size
Procedure, shortened: (§2)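 Primary testing used CD133+ neurospheres from four GBM patients, seven concentrations, 48 h exposure and ATP-based viability; confirmation added three slower-growing patient lines.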

[15] = system: astro; assay: as above; settings: viability, ATP luminescence, 48 h; series mostly up to 45.9 µM
Procedure, shortened: as §2

[16] = target: Nuclear receptor subfamily 1 group I member 2 (Rattus norvegicus) (UniProt Q9R1A7); assay: qHTS assay for small molecule activators of the rat pregnane X receptor (rPXR) signaling pathway (AID 651751; call rule not given here; also: 0% is about no effect); settings: rPXR reporter cells, luciferase (One-Glo), 24 h
[17] = qHTS assay for small molecule activators of the human pregnane X receptor (PXR) signaling pathway (AID 720659; call rule not given here; also: 0% is about no effect)
[18] = at 45.9 µM (top of the series), tumour line B
[19] = at 45.9 µM (top of the series), tumour line D
[20] = at 46 µM (top of the series), tumour line A
[21] = at 46.1 µM (top of the series), tumour line C
[22] = at 20 µM (top of the series), tumour line C
[23] = at 21.2 µM (top of the series), tumour line B
[24] = at 21.2 µM (top of the series), tumour line D
[25] = at 21.3 µM (top of the series), tumour line A

Sequence of Nuclear receptor subfamily 1 group I member 2 (Rattus norvegicus) (Q9R1A7 whole entry, looked up): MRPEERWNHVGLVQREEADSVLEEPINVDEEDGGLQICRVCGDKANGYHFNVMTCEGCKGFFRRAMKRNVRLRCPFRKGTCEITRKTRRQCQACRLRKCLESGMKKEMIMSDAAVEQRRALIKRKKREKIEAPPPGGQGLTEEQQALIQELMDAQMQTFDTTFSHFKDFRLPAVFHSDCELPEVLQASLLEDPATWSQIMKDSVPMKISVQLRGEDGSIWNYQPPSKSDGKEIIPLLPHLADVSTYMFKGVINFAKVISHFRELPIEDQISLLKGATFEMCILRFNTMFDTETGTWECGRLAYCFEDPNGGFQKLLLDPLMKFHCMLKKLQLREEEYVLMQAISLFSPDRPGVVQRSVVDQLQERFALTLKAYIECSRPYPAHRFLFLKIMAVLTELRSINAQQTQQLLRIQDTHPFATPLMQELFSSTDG

Cn1c(=O)c2c(ncn2CC2OCCO2)n(C)c1=O
inactive: Potency [1] | Potency [2] | Potency [3] | Potency [4] | Potency [5] | Potency [6] | Potency [7] | Potency [8] | Potency [9] | Potency [10] | Potency [11] | Potency [12] | Potency [13] | activity, negative = cell killing [14, 18] -0.596% | activity, negative = cell killing [14, 19] -3.46% | activity, negative = cell killing [14, 20] -20.3% | activity, negative = cell killing [14, 21] -4.14% | Potency [15]

O=C(O)c1ccccc1O
inactive: Potency [1] | Potency [2] | Potency [3] | Potency [4] | Potency [5] | Potency [6] | Potency [7] | Potency [8] | Potency [9] | Potency [10] | Potency [11] | Potency [12] | Potency [13] | activity, negative = cell killing [14, 18] -1.6% and -1.62% | activity, negative = cell killing [14, 19] -9.17% and -18.2% | activity, negative = cell killing [14, 20] -20.3% | activity, negative = cell killing [14, 21] -6.51% and 1.73% | Potency [15]

C=CCn1c(=O)n([C@@H]2O[C@H](CO)[C@@H](O)[C@H]2O)c2nc(N)[nH]c(=O)c21
inactive: Potency [1] | Potency [2] | Potency [3] | Potency [4] | Potency [5] | Potency [6] | Potency [7] | Potency [8] | Potency [9] | Potency [10] | Potency [11] | Potency [12] | Potency [13] | activity, negative = cell killing [14, 18] -4.36% | activity, negative = cell killing [14, 19] 2.91% | activity, negative = cell killing [14, 20] -17.2% | activity, negative = cell killing [14, 21] -7.78% | Potency [15]

Nc1ccc(S(=O)(=O)Nc2ccc(Cl)nn2)cc1
inactive: Potency [1] | Potency [2] | Potency [3] | Potency [4] | Potency [5] | Potency [6] | Potency [7] | Potency [8] | Potency [9] | Potency [10] | Potency [11] | Potency [12] | Potency [13] | activity, negative = cell killing [14, 22] -15.3% | activity, negative = cell killing [14, 23] -15.4% | activity, negative = cell killing [14, 24] -6% | activity, negative = cell killing [14, 25] -27.3% | activity, negative = cell killing [14, 18] -5.57% | activity, negative = cell killing [14, 19] -3.89% | activity, negative = cell killing [14, 21] -7.4% | Potency [15]

Cc1ncc([N+](=O)[O-])n1CC(O)CCl (stereo not given)
inactive: Potency [1] | Potency [2] | Potency [3] | Potency [4] | Potency [5] | Potency [6] | Potency [7] | Potency [8] | Potency [9] | Potency [10] | Potency [11] | Potency [12] | Potency [13] | activity, negative = cell killing [14, 22] -11.2% | activity, negative = cell killing [14, 23] -18% | activity, negative = cell killing [14, 24] -1.81% | activity, negative = cell killing [14, 25] -11.7% | Potency [15]

CCCCN1CCCC[C@H]1C(=O)Nc1c(C)cccc1C
inactive: Potency [1] | Potency [2] | Potency [3] | Potency [4] | Potency [5] | Potency [6] | Potency [7] | Potency [8] | Potency [9] | Potency [10] | Potency [11] | Potency [12] | Potency [13] | activity, negative = cell killing [14, 18] -6.49% | activity, negative = cell killing [14, 19] -12.7% | activity, negative = cell killing [14, 20] -27.7% | activity, negative = cell killing [14, 21] 5.13% | Potency [15]

Cn1cc[nH]c1=S
inactive: Potency [1] | Potency [2] | Potency [3] | Potency [4] | Potency [5] | Potency [6] | Potency [7] | Potency [8] | Potency [9] | Potency [10] | Potency [11] | Potency [12] | Potency [13] | activity, negative = cell killing [14, 22] 3.07% | activity, negative = cell killing [14, 23] -12.9% | activity, negative = cell killing [14, 24] -12.3% | activity, negative = cell killing [14, 25] -28.7% | Potency [15]

CCC(=O)Nc1ccc(O)cc1
inactive: Potency [1] | Potency [2] | Potency [3] | Potency [4] | Potency [5] | Potency [6] | Potency [7] | Potency [8] | Potency [9] | Potency [10] | Potency [11] | Potency [12] | Potency [13] | activity, negative = cell killing [14, 18] -16% | activity, negative = cell killing [14, 19] -0.42% | activity, negative = cell killing [14, 20] -15.2% | activity, negative = cell killing [14, 21] -16.9% | Potency [15]

COc1cc(C)c(Cc2cnc(N)nc2N)cc1OC
inactive: Potency [1] | Potency [2] | Potency [3] | Potency [4] | Potency [5] | Potency [6] | Potency [7] | Potency [8] | Potency [9] | Potency [10] | Potency [11] | Potency [12] | Potency [13] | activity, negative = cell killing [14, 18] -4.72% | activity, negative = cell killing [14, 19] -19.5% | activity, negative = cell killing [14, 21] -26.1% | Potency [15]

CC[C@@]1(c2ccccc2)NC(=O)N(C)C1=O
inactive: Potency [1] | Potency [2] | Potency [3] | Potency [4] | Potency [5] | Potency [6] | Potency [7] | Potency [8] | Potency [9] | Potency [10] | Potency [11] | Potency [12] | Potency [13] | activity, negative = cell killing [14, 18] -13.7% | activity, negative = cell killing [14, 19] -9.17% | activity, negative = cell killing [14, 21] 9.18% | Potency [15]

NCCNCCNCCN
inactive: Potency [1] | Potency [2] | Potency [3] | Potency [4] | Potency [5] | Potency [6] | Potency [7] | Potency [8] | Potency [9] | Potency [10] | Potency [11] | Potency [12] | Potency [13] | activity, negative = cell killing [14, 18] -6% | activity, negative = cell killing [14, 19] -28.2% | activity, negative = cell killing [14, 21] -8.15% | Potency [15] | max response [16] 9.63% | outcome [17]

Reference: PubChem BioAssay (NCATS)
